According to PubChem BioAssay (EPA / NIEHS):
Results filed as inconclusive are left out. The source made the active and inactive calls. The calls were made as follows, unless noted: active = hit-call score of the fitted dose curve at least 0.9, where 1 is the maximum; inactive = score below 0.9.

Key:
[1] = TAMU_HCS_1.5hr_SingleDonor1434_Cytotoxicity: Cytotoxicity Assessment using High-content Screening (HCS) Fluorescent Imaging for the Texas A&M University (TAMU) 1.5-hr Human Induced Pluripotent Stem Cell (iPSC)-derived Cardiotoxicity Assay (AID 2284234; active = hit-call score of the fitted dose curve at least 0.9, where 1 is the maximum)
Procedure, shortened: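 Human iPSC-derived cardiomyocytes dosed at 0.2, 1, 10, 100 uM final (0.5% DMSO) for 90 min at 37 C. Hoechst 33342-stained nuclei counted by 10x high-content imaging; POD is EC10, a 10% drop in total cell count versus DMSO.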

[2] = TAMU_PeakParms_SingleDonor1434_QT: Texas A&M University (TAMU) 1.5-hr Human Induced Pluripotent Stem Cell (iPSC)-derived Cardiomyocytes Calcium (Ca+2) Flux Assay for Cardiotoxicity: QT (decay-rise ratio) (AID 2284235; active = hit-call score of the fitted dose curve at least 0.9, where 1 is the maximum)
Procedure, shortened: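 iPSC-derived cardiomyocytes (single donor 1434) dosed at 0.2, 1, 10, 100 uM final in 0.5% DMSO, 90 min at 37C. Ca2+ flux fluorescence decay/rise ratio; EC05 (5% increase versus DMSO) as POD, excluding beat-arrest and severe-notch data.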

[3] = read-out: Collagen I, COL1A1 (gene 1277); test: BSK_MyoF_CollagenI: BioMAP Diversity Plus: MyoF Assay for Collagen I Biomarker Activity (AID 2284238); conditions: primary human lung fibroblasts
Procedure, shortened: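 Human lung fibroblasts were exposed to test chemical for 24 h, then Collagen I was quantified by ELISA. Activity was fitted in the increasing direction against DMSO as the negative control and baseline.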

[4] = read-out: Collagen III, COL3A1 (gene 1281); test: BSK_MyoF_CollagenIII: BioMAP Diversity Plus: MyoF Assay for Collagen III Biomarker Activity (AID 2284239); conditions: primary human lung fibroblasts
Procedure, shortened: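 Human lung fibroblasts were dosed with chemicals and, 24 hours later, collagen III was measured by ELISA. Activity was fitted in the positive direction against the DMSO negative-control baseline.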

[5] = read-out: Interleukin 17F (IL17F), IL17F (gene 112744); test: BSK_BT_xIL17F: BioMAP Diversity Plus: BT Assay for Interleukin 17F (IL17F) Biomarker Activity (AID 2284243); conditions: primary human B cells with PBMC
Procedure, shortened: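 B cell/PBMC co-culture (human primary), 24 h compound exposure; sIL-17F by Luminex xMAP; gain-of-signal fit vs DMSO baseline.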

[6] = read-out: Actin alpha 1 (ACTA1), ACTA1 (gene 58); test: BSK_MyoF_ACTA1: BioMAP Diversity Plus: MyoF Assay for Actin alpha 1 (ACTA1) Biomarker Activity (AID 2284244); conditions: primary human lung fibroblasts
Procedure, shortened: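 Measured by ELISA: alpha-smooth muscle actin in human primary lung fibroblasts 24 h after dosing, with DMSO as baseline and upward signal change as the fitted direction.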

## CCCCNC(=O)OCC#CI
[1]
  AC50: 4.75 µM (active)
[2]
  outcome: inactive

## CNC(=O)ON=CC(C)(C)SC
[2]
  outcome: inactive

## COc1cnc(OC)n2nc(NS(=O)(=O)c3c(OCC(F)F)cccc3C(F)(F)F)nc12
[3]
  outcome: inactive
[4]
  outcome: inactive
[5]
  outcome: inactive
[6]
  outcome: inactive
